# Most compounds without a hit are left out; they make up all but 9% or so of the library.
# 12-LOX inh = ALOX12 (human) lipoxygenase inhibition; P18054; 1.1% of 580,000 active; purified 12hLO, xylenol orange hydroperoxide absorbance; Potency, µM (titrated, usually from 108 µM), inactives show top-dose activity change, negative = inhibition, most hits filed as inhibitors; further: on the % scale 0 is the no-effect control and ±100 the full control effect
#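 Hydroperoxide product was detected by ferrous iron/xylenol orange as the 573 to 405 nm absorbance ratio. Arachidonic acid at 40 uM (final) was turned over for 30 min at room temperature by 150 nM human 12hLO, pH 7.0 Hepes buffer, after 15 min compound preincubation.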
# JMJD2A Tudor = JMJD2A Tudor domain (human) inhibition; O75164; AlphaScreen JMJD2A-Tudor / H3K4me3 peptide binding; Potency, µM (series often up to 114 µM), for the others: at the highest dose activity change, negative = inhibition, hits mostly inhibitors; 4.4% of 390,000 active; AID 504339; further: on the % scale 0 is the no-effect control and ±100 the full control effect; nearly all actives have a fitted effect of over 50% in size
# BAZ2B inh = BAZ2B (human) inhibition; AlphaScreen BAZ2B-H3K14Ac peptide displacement; AID 504333; Potency, µM (highest dose often 114 µM), inactives show at the highest dose activity change, negative = inhibition, hits mostly inhibitors; 4.4% of 360,000 active; Q9UIF8; further: on the % scale 0 is the no-effect control and ±100 the full control effect; nearly all actives have a fitted effect of over 60% in size
#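 Multi-concentration screen (max 110 uM) measuring displacement of acetylated histone H3 peptide from BAZ2B by AlphaScreen, using 50 nM protein, 50 nM peptide and 10 ug/mL streptavidin donor plus Ni-chelate acceptor beads.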
# G9a inh = G9a (human) methyltransferase inhibition. Q96KQ7. G9a H3K9 monomethylation, AlphaScreen, 2 h. Potency, µM (doses to about 102 µM), inactives show at the top dose activity, negative = inhibition, most hits filed as inhibitors. 8.8% of 350,000 active. AID 504332; further: on the % scale 0 is the no-effect control and ±100 the full control effect; nearly all actives have a fitted effect of over 75% in size
# Target sequence (Q96KQ7 913-1193 limits assumed): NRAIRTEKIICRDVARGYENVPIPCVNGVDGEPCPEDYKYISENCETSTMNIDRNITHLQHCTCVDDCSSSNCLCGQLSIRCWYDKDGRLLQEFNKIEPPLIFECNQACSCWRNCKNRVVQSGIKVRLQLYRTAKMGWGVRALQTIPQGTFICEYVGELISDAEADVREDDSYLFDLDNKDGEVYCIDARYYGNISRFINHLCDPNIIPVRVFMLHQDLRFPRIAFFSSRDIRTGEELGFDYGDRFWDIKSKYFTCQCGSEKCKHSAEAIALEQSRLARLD
#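 Enzyme 20 nM + cpd, 15 min RT; add b-H3K9 pep 500 nM / SAM 20 uM; 2 h RT; anti-H3K9me1 Ab 0.5 ug/mL + SA donor / anti-rabbit acceptor beads 20 ug/mL each, 10 min; AlphaScreen read.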
# PLK1 PBD block = inhibitors of human PLK1 polo-box domain binding; Plk1 PBD binding of FITC phosphopeptide, fluorescence polarization; Potency, µM, inactives show max response, negative = inhibition, actives largely listed as inhibitors; 2.8% of 360,000 active; AID 720504; further: series mostly up to about 57 µM; on the % scale 0 is the no-effect control and ±100 the full control effect; nearly all actives have a fitted effect of over 65% in size
# HP1b binding inh = blocks HP1-beta chromodomain binding to methylated histone tails. P83916. AlphaScreen HP1-beta / biotin-H3K9me3 peptide binding. Potency, µM (top dose mostly 114 µM), without a hit: top-dose activity change, negative = inhibition, actives largely listed as inhibitors. 0.56% of 390,000 active; further: nearly all actives have a fitted effect of over 70% in size
# Target sequence (P83916 whole entry, looked up): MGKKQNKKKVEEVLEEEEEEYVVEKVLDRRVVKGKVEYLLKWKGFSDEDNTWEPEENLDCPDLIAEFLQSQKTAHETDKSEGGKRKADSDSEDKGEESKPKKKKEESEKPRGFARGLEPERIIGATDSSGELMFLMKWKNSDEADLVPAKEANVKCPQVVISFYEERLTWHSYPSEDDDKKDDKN
#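 AlphaScreen: HP1-beta (50 nM) preformed 30 min with biotin-H3(1-18)K9me3 peptide (50 nM) in PBS pH 7.4, 0.01% Tween-20. Compound added for 30 min at RT, then streptavidin donor/nickel chelate acceptor beads (10 ug/mL) for 30 min.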
# * marks the source's active call; other numbers are inactive results; ? = inconclusive; . = no result shown; [ ] = another dose, or the depositor's remark. The call rests on the fitted dose curve; in most records, active means well fitted curve in the direction sought with a large enough effect; inconclusive means small, poorly fitted or top-dose-only effect, or another doubt; inactive means no such curve, though single readings can be large; an effect the other way counts as inactive or inconclusive. Potency means the concentration at half of the fitted maximal effect.
SMILES,12-LOX inh,JMJD2A Tudor,BAZ2B inh,G9a inh,PLK1 PBD block,HP1b binding inh
O=C(NCc1ccc(Cn2cccn2)cc1)c1cn[nH]c1-c1ccc(F)cc1,-2%,.,.,.,.,.
CCOC(=O)C1=C(CS(=O)(=O)c2ccc(F)c(C)c2)NC(=O)NC1c1ccc(O)c(O)c1 (stereo not given),?,-21%,?,25µM*,-7%,22%
CC(C)C[C@@H]1NC(=O)[C@H](CO)NC(=O)c2cc([N+](=O)[O-])cc(I)c2OCC[C@@H](C(N)=O)NC1=O,.,-9%,-32%,40µM*,-13%,28%
O=C(CNc1ccccc1Cl)c1ccc(Br)cc1,0%,-10%,3%,79µM*,-5%,45%
O=C(NCCC1=CCCCC1)c1ccc(Br)o1,?,-2%,-1%,6%[12.7 µM],-2%,48%
O=C(/C=C/c1ccco1)NCc1ccccn1,4%,2%,-10%,35µM*,?,31%
CN(C(=O)CCS(=O)(=O)c1cc2c(cc1Cl)NC(=O)CO2)C1CCCCC1,20%,-10%,10%,3%,-12%,22%
CC(C)OCCCNCC(O)c1ccccc1 (stereo not given),-16%,20µM*,79µM*,?,-1%,?
Cn1cc(-c2nc3cncnc3n(Cc3ccc(F)cc3)c2=O)c2ccccc21,?,.,.,16%[0.501 µM],.,.
C[C@](N)(Cc1ccc(O)cc1)C(=O)O,-3%[3.43 µM],.,.,0%[59 µM],.,.
COCCSc1ccccc1C(=O)Nc1nncs1,?,-4%,-19%,25µM*,-11%,43%
COc1cc(NC(=S)Nc2cccnc2)cc(OC)c1,?,-10%,-25%,16µM*,24µM*,-16%
COc1cc(OC)c(OC)cc1CN1CCc2nc(N3CCN(c4ncccn4)CC3)ncc2C1,?,?,?,-6%[12.7 µM],.,0%
CCOC(=O)c1sc2nc(-c3ccccc3)ccc2c1N,0%,13%,3%,11%[59 µM],2%,51%
CCOc1ccccc1N1CCN(CC(=O)NC(=O)NCc2ccco2)CC1,0%,-15%,-29%,-7%,-6%,16%
O=C(/C=C/c1ccccc1)NC(=S)NNC(=O)c1ccccc1,6.3µM*,.,.,.,.,.
CCOC(=O)c1cccc(NC(=O)CSc2nnc(COc3ccccc3)n2CC)c1,3%,-16%,4%,18%[2.33 µM],2%,18%
Oc1cccc(/C=N/Nc2cc(N3CCCC3)nc(N3CCCC3)n2)c1,?,56µM*,45µM*,-9%[59 µM],4%,?
CC(C)C[C@@H](COc1ccccc1)N1CCN(C)CCC1=O,-12%,-4%,1%,.,-1%,44%
S=c1[nH]cc(Cc2ccccc2)s1,7.9µM*,4µM*,-32%,1.8µM*,?,?
Cn1c(N)c(C(=O)c2ccc(Cl)cc2)c(=O)n(C)c1=O,-32%,-15%[57.1 µM],2%,20%,-13%,61%
CN(CCC#N)c1ccc(C=C(C#N)c2ccc(Br)cc2)cc1,-2%,.,.,.,10%,.
CCOc1ccccc1NC(=O)CN1C(=O)COc2ccc(S(=O)(=O)N3CCCCCC3)cc21,-11%,-8%,-25%,-3%[59 µM],.,29%
Cc1ccc(Cl)cc1NC(=S)NCCSc1ccc(Cl)cc1,35µM*,.,.,.,.,.
COc1cc(NC(=O)C/C(C)=N/NC(=O)C(=O)NCCO)c(OC)cc1Cl,56%,?,-4%,4%,27µM*,2%
SMILES,12-LOX inh,JMJD2A Tudor,BAZ2B inh,G9a inh,PLK1 PBD block,HP1b binding inh
O=C(CN1C(=O)NC2(CCCC2)C1=O)Nc1cccc(C(F)(F)F)c1,17%,0%,0%,3%,1%,40%
O=C(NCc1ccccc1)C1Cc2ccccc2CN1C(=O)c1ccco1 (stereo not given),-19%,-20%,-37%,-47%,-7%,39%
COc1ccc2c3c(cccc13)C(=O)CC2,0%,16%,16%,19%[0.501 µM],9.5µM*,45%
c1ccc2c(c1)ncn2Cc1nnc2sc(-c3ccncc3)nn12,0%,?,-25%,?,12µM*,-26%
Cc1cc(=O)n2[nH]c(=O)c(N=Nc3ccccc3)c2[nH]1,?,?,?,-13%[12.7 µM],-5%,9%
COc1ccccc1NC(=O)c1c(NCc2ccc(C)o2)sc2c1CCC(C)C2 (stereo not given),-32%,?,-33%,8.9µM*,.,-5%
CCn1cnc2cc(NCc3ccccc3Cl)ccc21,6%,?,?,45µM*,-11%,?
CNC(CC(=O)c1ccc([N+](=O)[O-])cc1)C(Cl)(Cl)Cl (stereo not given),.,?,?,4µM*,2.7µM*,16µM*
O=C(O)COc1ccccc1-c1ccccc1,10%,-2%,-1%,-1%,1%,29%
CCC(=O)Nc1ccc(S(=O)(=O)Nc2nccs2)cc1,3%,-8%,?,.,-9%,48%
Cc1cccc(S(=O)(=O)N2CCCN(C(=O)C3CC3)c3ccccc32)c1,19%,.,.,.,.,.
Cc1ccc(C(=O)O/N=C\c2ccc(N3CCOCC3)c([N+](=O)[O-])c2)cc1,62%,-5%,-25%[57.1 µM],25%,-1%,?
COc1ccccc1C1CCN(Cc2cccc3ccccc23)CC1,0%,-1%,-7%,1%,-1%,42%
O=C(Cn1cnc2c(oc3nc4c(cc32)CCCC4)c1=O)Nc1ccccc1,-9%,-16%,-38%,13%,-4%,13%[57 µM]
Cc1cc(C)nc(SCc2ccc(C(=O)N/N=C/c3ccccn3)cc2)n1,-1%,-24%,-32%,-36%,-1%,19%
O=[N+]([O-])c1ccc(N=NNc2ccccc2)cc1,.,25µM*,28µM*,22µM*,30µM*,?
O=C(Nc1cnc(N2CCN(c3ccccc3)CC2)c(C(=O)O)c1)c1cccs1,6%,79µM*,50µM*,?,.,-9%
O=C(NN=Cc1c(O)ccc2ccccc12)c1ccncc1,?,79µM*,.,.,57%,24%
O=c1ccc(=O)n(CCc2ccccn2)[nH]1,17%,-10%,.,.,-8%,31%
CN1CCN(c2nc(-c3cc4ccccc4o3)cs2)CC1,7%,-5%,?,?,0%,34%
O=C(/C=C/N1CCOCC1)c1cc2ccccc2o1,6%,-18%,2%,10µM*,-7%,28%

# Compound activity as filed in PubChem.
